From PubChem BioAssay (Tox21)
Results filed as inconclusive are left out. Values without a mark were called inactive. Calls of active or inactive are those of the source. Calls follow the shape of the dose curve; as a rule, active = well fitted cell-killing curve with a large enough effect in the repeat runs; inconclusive = weak or mixed curves, or effect the other way; inactive = no such curve, though single readings can be large or run the other way.

Test: qHTS assay to identify small molecule antagonists of the glucocorticoid receptor (GR) signaling pathway - cell viability counter screen (AID 720693); also: nearly all actives have a fitted effect of over 55% in size
Conditions: GR-bla HeLa viability, CellTiter-Glo luminescence, 18 h, with 5 nM dexamethasone present; series mostly up to 58.5 µM
Excerpt: National Center for Advancing Translational Sciences [NCATS]
NIH Chemical Genomics Center [NCGC]
U.S. Environmental Protection Agency [EPA]
National Institutes of Environmental Health Sciences [NIEHS]
National Toxicology Program [NTP]
U.S. Food and Drug Administration [FDA]
The Glucocorticoid receptor (GR) is one of the members of the nuclear receptor family of ligand-dependent transcription factors. GR plays a critical role in carbohydrate, protein and lipid metabolisms and programmed cell death. CellSensor GR-bla HeLa cell line (Invitrogen) contains a beta-lactamase reporter gene under the control of the glucocorticoid response element stably integrated into HeLa cells, a cervical cancer cell line that expresses glucocorticoid receptor. The activation of the reporter gene under culture conditions can be detected by fluorescence intensity. This cell line has been used to screen the Tox21 10K compound library and to identify the compounds that inhibit the GR signaling. The cytotoxicity of the Tox21 compound library against the GR-bla HeLa cell line was tested in parallel by measuring the cell viability using CellTiter-Glo assay in the same wells.
Tox21 Assay Protocol Summary:
The GR-bla HeLa cells were dispensed at 1500 cells/5 ul/well in 1536-well black wall/clear bottom plates using a Multidrop Combi (ThermoFisher Scientific, Waltham, MA) dispenser. After the assay plates were incubated at a 37 C/5% CO2 incubator for 4 hours, 23 nL of compounds dissolved in DMSO, positive controls or DMSO only was transferred to the assay plate by a pintool station (Kalypsys, San Diego, CA), followed by addition of 1 uL of dexamethasone (5 nM, final concentration in the well). The plates were incubated at 37 C for 18 hours. After 1 uL of LiveBLAzerTM B/G FRET substrate was added using a Flying Reagent Dispenser (Aurora Discovery, San Diego, CA), the plates were incubated at room temperature (RT) for 2 hours, and fluorescence intensity was measured by an Envision plate reader (PerkinElmer, Shelton, CT). After measurement of bla assay, 3 ul CellTiter-Glo (Promega, Madison, WI) was added to measure the cytotoxicity and the plates were then incubated at RT for 30 min. The luminescence was measured using a ViewLux (Perkin Elmer) plate reader.
% is scaled to controls: 0 for no effect and ±100 for the full control effect.

Structure (SMILES)	outcome	viability change, negative = cytotoxic
CN(C)CCc1c[nH]c2ccc(CS(=O)(=O)N3CCCC3)cc12	inactive	
O=Cc1ccc(C(=O)O)cc1	inactive	
CCCC(=O)C(CC)Sc1ccoc1C (stereo not given)	inactive	
CC[C@@]1(c2ccccc2)NC(=O)N(C)C1=O	inactive	
COC(=O)c1ccccc1Cl	inactive	
C=CC(=O)OCC[N+](C)(C)C	inactive	
CCCCCCCCCCCCCC(=O)OCC	inactive	
COc1ccc(Cl)cc1C	inactive	
O=C(O)Cc1c(Cl)ccc(Cl)c1Cl	inactive	
N=C(N)N1CCc2ccccc2C1	inactive	
c1cc2ccc3ccc4ccc5cccc6c(c1)c2c3c4c56		-5.31% [at 3.15 µM]
O=S(=O)(O)c1cc(I)c(O)c2ncccc12	inactive	
CCc1ncc(C)[nH]1	inactive	
C=CCCCCCCCCOC(C)=O	inactive	
CCCCN1C(=O)c2ccccc2C1=O	inactive	
CCCc1ccc(O)c(OC)c1	inactive	
CC1=C(O)C(=O)CO1	inactive	
CN1C(CCl)Nc2cc(Cl)c(S(N)(=O)=O)cc2S1(=O)=O (stereo not given)	inactive	
C[C@]12C=CC(=O)C=C1[C@@H](F)C[C@@H]1[C@@H]2[C@@H](O)C[C@@]2(C)[C@H]1CC[C@]2(O)C(=O)CO	inactive	
CCCCCCCCS(=O)(=O)O	inactive	

Structure (SMILES)	outcome	viability change, negative = cytotoxic
CC(C)(C)OC=O	inactive	
CC(CN1CC(=O)NC(=O)C1)N1CC(=O)NC(=O)C1 (stereo not given)	inactive	
C[C@@H](CN1CC(=O)NC(=O)C1)N1CC(=O)NC(=O)C1	inactive	
CN(C)c1ccncc1	inactive	
CC(=O)OCC(=O)[C@@]1(O)CC[C@H]2[C@@H]3CCC4=CC(=O)C=C[C@]4(C)[C@H]3[C@@H](O)C[C@@]21C	inactive	
C=CC(C)(CCC=C(C)C)OC(=O)C(C)C (stereo not given)	inactive	
Cc1ccc2ccccc2n1	inactive	
O=C1CC2(CCCC2)CC(=O)N1CCNCC1COc2ccccc2O1 (stereo not given)	inactive	
Cc1ccc(O)c(C(=O)c2ccccc2)c1	inactive	
Cc1ccc(N)nc1	inactive	
NS(=O)(=O)c1cc2c(cc1C(F)(F)F)NCNS2(=O)=O	inactive	
COc1ccc2cc(CCC(C)=O)ccc2c1	inactive	
N[C@H]1C(O)O[C@H](CO)[C@@H](O)[C@@H]1O (stereo not given in full)	inactive	
CCCC(=O)CC	inactive	
C[n+]1ccccc1/C=N/O	inactive	
CCCCS	inactive	
N#Cc1ccccc1C#N	inactive	
C/C(=N\O)c1ccc(OCC(=O)N2CCCCC2)cc1	inactive	
CNC(C)=O	inactive	
Cc1cccc(N)n1	inactive	
